Compound activity deposited in PubChem by several laboratories.
This is a sample that favours compounds with a hit; in the whole collection about 1.4% have one here.
MT1-MMP txn act = activates MT1-MMP transcription. HT1080 MT1-MMP promoter luciferase reporter, luminescence, overnight; stronger effect = higher value. activation factor at 10 µM. 86,000 compounds, 0.16% hits. AID 750;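 active = activation factor of at least 2 for MT1-MMP transcription at 10 µM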
S1P2 antag = S1P2 (human) receptor antagonism; O95136; cell-based S1P2 antagonist assay, inhibition at 5 uM; inhibition, % at 5 µM; 97,000 compounds, 0.21% hits; in the data active = inhibition above about 45%;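 note: CRE beta-lactamase reporter cells expressing human S1P2 stimulated with S1P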
GALR2 agonist = agonists of human galanin receptor 2 (GALR2); GALR2-expressing cells, agonist activation read-out; AID 803; O43603; activation, % (concentration not given with the values); 140,000 compounds, 0.48% hits; in the data active = activation above about 5%, passing the limit was not always enough
S1P2 agonist = S1P2 (human) receptor agonism; S1P2-expressing cell line, agonist reporter read-out; activation, % at 4.5 µM; AID 729; O95136; 97,000 compounds, 0.46% hits; in the data active = activation above about 16%
GALR2 antag = antagonists of human galanin receptor 2 (GALR2) | inhibition, % at 4 µM | GALR2-expressing cells, antagonist mode | AID 828 | 140,000 compounds, 0.39% hits; in the data active = inhibition above about 27%;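 note: cells stimulated with galanin 1-16 at roughly its EC80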
Smad3 inh = blocks human Smad3 binding to FoxH1 peptide. 88,000 compounds, 0.29% hits. AID 630. TR-FRET Smad3/Dy647-FoxH1 peptide binding, europium anti-His. inhibition, % at 25 µM. P84022;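 active = compounds that reduce the energy-transfer binding signal between the protein and its labelled peptide by more than half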
Target sequence (P84022 whole entry, looked up): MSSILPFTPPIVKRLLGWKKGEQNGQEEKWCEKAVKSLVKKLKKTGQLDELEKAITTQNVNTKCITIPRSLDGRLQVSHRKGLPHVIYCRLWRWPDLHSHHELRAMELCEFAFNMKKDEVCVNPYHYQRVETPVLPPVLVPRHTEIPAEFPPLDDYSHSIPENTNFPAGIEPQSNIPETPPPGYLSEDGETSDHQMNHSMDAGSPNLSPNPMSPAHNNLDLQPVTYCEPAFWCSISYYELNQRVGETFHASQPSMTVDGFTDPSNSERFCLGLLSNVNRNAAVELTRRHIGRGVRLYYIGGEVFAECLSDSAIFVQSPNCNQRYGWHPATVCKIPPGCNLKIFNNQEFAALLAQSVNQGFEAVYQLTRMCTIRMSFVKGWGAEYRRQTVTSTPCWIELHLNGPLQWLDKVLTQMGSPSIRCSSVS
GALR2 ag confirm = confirmation of human galanin receptor 2 (GALR2) agonists; shares compounds with GALR2 agonist; GALR2-expressing cells, agonist activation; activation, % at 5.6 µM; 460 compounds, 10% hits; in the data active = activation above about 8.4%
BLA act counter = activates beta-lactamase reporter in GALR2 agonist counterscreen; shares compounds with GALR2 agonist; CHO NFAT-bla reporter, beta-lactamase FRET activation; activation, % at 5.6 µM; 460 compounds, 10% hits; AID 865;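 active = activation above the screen-wide mean activation plus 3 SD, cut at about 8% in these data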
Each line names hits and unclear results; the compound was inactive in the other large screens (follow-up assays come after a bar, where shown).

Cc1ccc(C)c(OCCn2cc(/C=C(\C#N)C(=O)NCc3ccco3)c3ccccc32)c1	none (no result: MT1-MMP txn act, S1P2 antag, S1P2 agonist, Smad3 inh)
O=C(NNC(=S)NC1CCCCC1)c1sc2ccccc2c1Cl	none (no result: MT1-MMP txn act, S1P2 antag, S1P2 agonist, Smad3 inh)
COc1ccc(NC(=O)C2=C(C)C(=O)OC23CCC(C)CC3)cc1Cl (centres undefined)	GALR2 agonist 84 | GALR2 ag confirm inactive | BLA act counter inactive
O=C(O)C1C(c2ccccc2)C(C(=O)Oc2ccccc2)C1c1ccccc1 (centres undefined)	none
CCOc1ccc(-c2nnc(NC3=NCCCCC3)o2)cc1	GALR2 agonist 17 | GALR2 ag confirm inactive | BLA act counter inactive
CSc1nnc2c3cc(C)ccc3n(Cc3ccccc3)c2n1	GALR2 agonist 10 (no result: S1P2 antag, S1P2 agonist) | GALR2 ag confirm inactive | BLA act counter inactive
CC(C)(C)C(=O)NC(=S)NNC(=O)c1sc2ccccc2c1Cl	GALR2 agonist 101 (no result: MT1-MMP txn act, S1P2 antag, S1P2 agonist, Smad3 inh) | GALR2 ag confirm 65 | BLA act counter 108
O=C(O)CC1(c2ccccc2)C(=O)c2ccccc2C1=O	GALR2 agonist 10 (no result: S1P2 antag, S1P2 agonist) | GALR2 ag confirm inactive | BLA act counter inactive
O=C(O)c1nc(-c2ccccc2)[nH]c1C(=O)O	none (no result: MT1-MMP txn act, S1P2 antag, GALR2 agonist, S1P2 agonist, GALR2 antag)
S=C1N[C@H](c2ccccc2)N[C@H](c2ccccc2)S1	none (no result: MT1-MMP txn act, S1P2 antag, GALR2 agonist, S1P2 agonist, GALR2 antag)
O=C(CSc1nc2c([nH]c3ccccc32)c(=O)n1-c1cccc(Cl)c1)N1CCOCC1	GALR2 agonist 13 | GALR2 ag confirm inactive | BLA act counter inactive
O=C(O)C1(C(=O)O)CCN(S(=O)(=O)c2ccccc2)CC1	none (no result: MT1-MMP txn act, S1P2 antag, GALR2 agonist, S1P2 agonist, GALR2 antag)
COc1ccc(CNC(=O)C2=C(C)C(=O)OC23CCC(C)CC3)cc1 (centres undefined)	none (no result: MT1-MMP txn act)
O=C(CSc1nc2c([nH]c3ccccc32)c(=O)n1-c1ccccc1)N1CCOCC1	none (no result: S1P2 antag, S1P2 agonist)
COc1ccc(C2=NOC(C(=O)Nc3ccc(C(C)=O)cc3)C2)cc1OC (centres undefined)	none
COc1ccc(C(=O)N2CCC(O)(c3ccc(F)cc3)CC2)cc1OC	GALR2 agonist 98 (no result: MT1-MMP txn act) | GALR2 ag confirm inactive | BLA act counter inactive
CCC(CC)C(=O)NCCc1ccc(S(N)(=O)=O)cc1	none | GALR2 ag confirm inactive | BLA act counter inactive
O=C(O)CCCc1ccc2ccc3ccccc3c2c1	none (no result: MT1-MMP txn act, S1P2 antag, GALR2 agonist, S1P2 agonist, GALR2 antag)
CC(C)N1C(=O)/C(=C\c2nc3ccccc3c(=O)n2-c2ccccc2)c2ccccc21	GALR2 agonist 41 (no result: MT1-MMP txn act, S1P2 antag, S1P2 agonist, Smad3 inh) | GALR2 ag confirm inactive | BLA act counter inactive
C[C@H](Br)C(=O)c1ccc2cc(Br)c3ccccc3c2c1	none (no result: MT1-MMP txn act, S1P2 antag, GALR2 agonist, S1P2 agonist, GALR2 antag)
CCn1c2ccc(C)cc2c2nnc(NN)nc21	none (no result: MT1-MMP txn act, S1P2 antag, S1P2 agonist, Smad3 inh)
CC(NC(=O)Nc1ccc(Cl)c(Cl)c1)C(c1ccccc1)N1CCOCC1 (centres undefined)	GALR2 agonist 8.7 (no result: MT1-MMP txn act, S1P2 antag, S1P2 agonist, Smad3 inh) | GALR2 ag confirm inactive | BLA act counter 25
CCCCC(CC)C(=O)NCCc1ccc(S(N)(=O)=O)cc1 (centres undefined)	none
O=C(NNc1ccc(C2CCCCC2)cc1)C(O)(c1ccccc1)c1cccs1 (centres undefined)	GALR2 agonist 13 (no result: MT1-MMP txn act, Smad3 inh) | GALR2 ag confirm inactive | BLA act counter inactive
Oc1ccc2ccccc2c1Cc1c(O)ccc2ccccc12	none (no result: MT1-MMP txn act, S1P2 antag, GALR2 agonist, S1P2 agonist, GALR2 antag)
N[C@@H](Cc1[nH]nc2ccccc12)C(=O)O	none (no result: MT1-MMP txn act, S1P2 antag, GALR2 agonist, S1P2 agonist, GALR2 antag)
COc1cccc2sc(Nc3nc4ccc(NC(C)=O)cc4s3)nc12	GALR2 agonist 10 (no result: MT1-MMP txn act, S1P2 antag, S1P2 agonist, Smad3 inh) | GALR2 ag confirm inactive | BLA act counter inactive
CCCCn1cnc2c(SC)ncnc21	none (no result: MT1-MMP txn act, S1P2 antag, GALR2 agonist, S1P2 agonist, GALR2 antag)
O=C(Nc1ccc(O)cc1)/C(=C\c1cccs1)NC(=O)c1ccccc1	GALR2 agonist 8.8 (no result: MT1-MMP txn act, S1P2 antag, S1P2 agonist, Smad3 inh) | GALR2 ag confirm inactive | BLA act counter inactive
COc1ccc(C(O)(C(=O)NNc2ccc(C)cc2)c2cccs2)cc1 (centres undefined)	none (no result: MT1-MMP txn act, Smad3 inh)
COc1cc(C2=NOC(C(=O)NCc3cccs3)C2)cc(OC)c1OC (centres undefined)	GALR2 agonist 88 | GALR2 ag confirm inactive | BLA act counter inactive
CC(C)CCOC(=O)C1C(c2ccccc2)C(C(=O)O)C1c1ccccc1 (centres undefined)	none | GALR2 ag confirm inactive | BLA act counter inactive
COc1ccc(C2=NOC(C(=O)Nc3cc(Br)ccc3O)C2)cc1OC (centres undefined)	GALR2 agonist 21 | GALR2 ag confirm inactive | BLA act counter inactive
Cc1ccccc1C(=O)Nc1nncs1	GALR2 agonist 26 | GALR2 ag confirm inactive | BLA act counter inactive
